# Source: PubChem BioAssay (NCI)
# About 79,000 compounds went through this panel and 15% of them were active in at least one assay; those are over-represented in the sample as a whole. Values without a mark were called inactive. Calls of active or inactive are those of the source. No stated cut-off is given here; in the data, active means growth inhibition above about 70%; inactive means the rest. Where a SMILES comes first, the peptide text is derived from it. The star is where a group is joined. Cbz = O=C(OCc1ccccc1)*
# Columns and labels:
# [1] = NCI Yeast Anticancer Drug Screen. Data for the rad50 strain (AID 155);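 further: 0% = growth of vehicle-only cultures of the same strain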; conditions: S. cerevisiae rad50 strain growth inhibition; at 50.0 µM; active compounds read high
# Summary of the method: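 Relative growth inhibition (compound vs vehicle) was measured in yeast with a defined repair-gene alteration.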
# [2] = NCI Yeast Anticancer Drug Screen. Data for the mec2-1 strain (AID 157); conditions: S. cerevisiae mec2-1 strain, at 50.0 µM, active compounds read high
# Summary of the method: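 Using mec2-1 yeast: add compound, measure growth, express inhibition versus vehicle-treated cultures.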
# [3] = NCI Yeast Anticancer Drug Screen. Data for the sgs1 mgt1 strain (AID 161);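 further: 0% = growth of cultures given vehicle only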; conditions: S. cerevisiae sgs1 mgt1 strain, at 50.0 µM, active compounds read high
# Summary of the method: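 Percent growth inhibition was derived by comparing compound-exposed mutant yeast with vehicle-exposed cultures. The strain carries alterations in DNA damage repair.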
# [4] = NCI Yeast Anticancer Drug Screen. Data for the cln2 rad14 strain (AID 165);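 further: 0% = growth equal to vehicle treated cultures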; conditions: S. cerevisiae cln2 rad14 strain, at 50.0 µM, active compounds read high
# Summary of the method: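 Yeast strain cln2 rad14, bearing defects in cell cycle control and DNA repair, serves as the test system; values reflect growth inhibition compared with vehicle.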
# [5] = NCI Yeast Anticancer Drug Screen. Data for the bub3 strain (AID 167); conditions: S. cerevisiae bub3 mutant strain, at 50.0 µM, active compounds read high
# Summary of the method: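 Screening used yeast with an engineered genetic alteration affecting cell cycle control. Compound-exposed cultures were compared with vehicle cultures, and reduced growth was taken as inhibition.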
# [6] = NCI Yeast Anticancer Drug Screen. Data for the mlh1 rad18 strain (AID 175); conditions: S. cerevisiae mlh1 rad18 strain growth inhibition; at 50.0 µM; active compounds read high
# Summary of the method: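 Steps: expose repair-defective yeast to compound; measure growth; express inhibition against vehicle-treated controls.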
SMILES,growth inhibition [1],growth inhibition [2],growth inhibition [3],growth inhibition [4],growth inhibition [5],growth inhibition [6]
c1cncc(C2c3[nH]c4ccccc4c3CCN2CCN2CCCCC2)c1 (configuration not stated),-32.8%,-46.5%,-9.4%,-4.35%,-37.5%,-34.4%
Nc1cccc2c(=O)[nH][nH]c(=O)c12,16.6%,-3.1%,23.9%,9.95%,14.8%,22.1%
CCCCCCCCCc1cc[n+](C2=C([O-])C3=C(C(=O)C2=O)C2c4ccccc4C3c3ccccc32)cc1,43.8%,50.6%,80.5% (active),46%,53.9%,60.3%
Cc1cccc(C(N)=S)n1,14.9%,7.5%,11.1%,23.9%,18.8%,22.5%
N#Cc1ccc(OCCCCOc2ccc([N+](=O)[O-])cc2Cl)cc1,5.75%,-10.7%,-19.4%,-3.8%,4.65%,20%
Cc1ccc(NC(=S)SCc2ccc(Cl)c(Cl)c2)cc1Br,29.3%,-6.45%,10.2%,15%,0.3%,13.8%
O=C(NCCCCCCNC(=O)Oc1ccccc1F)Oc1ccccc1F,-13.6%,-14.5%,-6.5%,-0.05%,6.4%,-20.9%
O=C1Nc2ccccc2/C1=N/N1C(=O)CSC1=S,28.6%,15%,32.5%,7.2%,15.6%,29.1%
COc1cc(-c2c(C)c(C)nc(OC)c2C#N)cc(OC)c1OC,-1.05%,-13.9%,-24%,-19.1%,-15.2%,-17.9%
O=Cc1cccs1,23%,-2%,7.85%,-14.6%,8.3%,33.9%
Cc1c(F)c(F)c(-c2c(F)c(F)c(C)c(F)c2F)c(F)c1F,5%,-35.2%,-17.3%,8.3%,-16.2%,0.1%
CCN(CC)c1ccccc1C,21.1%,9.9%,-5.2%,-4.95%,2.25%,-0.2%
Cc1ccc(O)c(C(=O)C[n+]2ccccc2)c1,-12.8%,-9.65%,-1.25%,1.2%,0.1%,-0.55%
CN(C)C1(C(=O)O)c2ccccc2-c2ccccc21,9.85%,10.6%,21.8%,-3.45%,16.3%,-3.3%
Cc1ccc(/C=N/NC(=O)c2ccc(C)cc2)cc1,-14.9%,-10.2%,-4.5%,-13.7%,-16.2%,-11.9%
C/C(CC(=O)Nc1ccc(C)c(C)c1)=N\NC(N)=S,-13.8%,-6.1%,1.45%,18.2%,0.05%,-2.4%
C=C(C)C(C)(C)/C(C)=N\Nc1ccc([N+](=O)[O-])cc1[N+](=O)[O-],-0.15%,-7.6%,6.2%,-23.5%,-0.15%,-8.75%
C=CCOc1cc2c(cc1C(C)c1ccc(OC)c(OC)c1)OCO2 (configuration not stated),32.9%,-3.2%,17.3%,18.4%,6.25%,49.2%
O=c1c2c(-c3ccccc3)c3ccccc3nc2cnn1-c1ccccc1,-18.4%,-11%,-18.4%,-18.4%,-24.9%,-14.2%
CC1CC=C(C(O)C(C)C)C1 (configuration not stated),0.2%,6.2%,-2.7%,-11.8%,4.15%,-0.9%
C[Si](C)(C)C#C[I+]c1ccccc1,-27.6%,-24.4%,12.7%,5.65%,8.95%,-8.85%

SMILES,growth inhibition [1],growth inhibition [2],growth inhibition [3],growth inhibition [4],growth inhibition [5],growth inhibition [6]
CCCCCCCCCCCCCCCCCC(=O)Nc1nc(N)nc(N)n1,11.1%,15.1%,3.6%,18.6%,-5.15%,6.15%
CCCCCCCCCc1ccc(OCCOC(=O)OCCOc2ccc(CCCCCCCCC)cc2)cc1,40.9%,-21.9%,16%,13.8%,4.4%,31.6%
c1ccc(-c2ccc[n+](C[n+]3cccc(-c4ccccn4)c3)c2)nc1,10.2%,-10.5%,-22.9%,-8.5%,-3.8%,33.1%
COC(=O)CC(CC(=O)OC)N1CC=CC1,-12.9%,10.5%,-5.95%,-15.1%,5.35%,31.6%
Cc1cc2c3c(nc2c2cc[nH]c(C)c12)CCCC3,88.2% (active),92% (active),92% (active),91.7% (active),90.8% (active),91% (active)
CC(=O)OC1CCC2(C)C(CCC34OC23CCC2(C)C(C(C)CCCC(C)C)CCC24C)C1(C)C (configuration not stated),45.4%,16.4%,39.5%,1%,-1%,28.4%
CC1(C)CN(Cc2ccccc2)C(C)(C)CN1,-5.85%,-6.65%,-6.4%,-54.6%,-10.5%,-4.65%
O=C1Cc2nc(CO)c(CO)c(CO)c2CO1,-43%,-34.6%,-72.7%,-2.85%,-37%,-47%
CC(=O)Nc1ccc2nc(/C=C/c3ccc(N(C)C)cc3)c(=O)oc2c1,38.5%,18.6%,25.5%,16.7%,20.1%,29.9%
Cc1nn(C(=O)c2ccncc2)c2c1C(c1ccccc1)SC(N)=N2 (configuration not stated),-2.9%,-20.1%,18.9%,9.55%,15.1%,2.35%
CCOC(=O)CCC(C(=O)OCC)c1nc2ccccc2[nH]c1=O (configuration not stated),12.6%,11.9%,12.6%,-2.75%,14.1%,14.2%
CCOC(=O)C(CC1OCCO1)C1=NC(C)(C)CC(C)O1 (configuration not stated),-18.4%,1.2%,-11.4%,-0.05%,-7%,3.85%
O=C1OC(=O)C2CCC12 (configuration not stated),14%,-9.5%,3.5%,2.5%,12.5%,17.6%
CN(C)CC(CN(C)C)C(=O)c1ccccc1,8.6%,19.6%,16.3%,-1%,-24.1%,-4.05%
COc1ccc(N=Cc2c(O)ccc3ccccc23)cc1,12%,48%,43.1%,0.95%,32%,63%
CC(=O)CC(C)(C)c1cc(CC(C)(C)C(N)=O)on1,0.75%,0.25%,17.4%,11.2%,11.3%,17.2%
Cc1ccc(C(=O)CSC2=NCCN2)cc1Cl,-9.75%,-21.8%,-12.6%,-2.2%,-11.9%,19.2%
O=C(O)C(CO)NC(=O)C1CCCN1C(=O)OCc1ccccc1 (stereo not drawn) (Cbz-Pro-Ser-OH; configuration not given here),-1.95%,-17.8%,-5.7%,-1%,-4.75%,-18%
COc1ccc2c(c1)c1c3c(ccc4ncn2c43)N(CCN(C)C)CCN=1,-27.1%,-26.1%,-9.25%,-6.3%,1.4%,-37.6%
CC1(CO)CSC(Nc2ccc(F)cc2)=N1 (configuration not stated),-7.4%,-11.1%,14.8%,14.8%,2.4%,3.35%
CC1C=CC(C)c2c(-c3ccccc3)oc(-c3ccccc3)c21 (configuration not stated),17%,8.6%,-1.5%,-2.6%,-0.4%,9.7%
